BCLXL inh – inhibitors of human Bcl-xL, primary screen, biochemical, fluorescence polarization, HTS; Bcl-2-like protein 1 (Homo sapiens), Q07817; GST-Bcl-xL / FITC-Bim BH3 peptide fluorescence polarization; inhibition, % at 10.9 µM; 0.7% of 320,000 active;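 active = inhibition above the mean of all tested compounds plus 3 SD, cutoff set per campaign, cut at about 30% in these data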;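 note: inhibitors lower millipolarization by displacing the labeled peptide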
Target sequence (Q07817 whole entry, looked up): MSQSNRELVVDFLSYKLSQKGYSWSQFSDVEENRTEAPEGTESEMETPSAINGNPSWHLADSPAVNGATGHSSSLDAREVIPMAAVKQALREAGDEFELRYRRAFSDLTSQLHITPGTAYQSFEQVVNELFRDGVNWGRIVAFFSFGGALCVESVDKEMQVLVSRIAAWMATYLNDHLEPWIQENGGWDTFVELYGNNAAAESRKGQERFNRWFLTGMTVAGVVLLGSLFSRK
GLD-1 RNA inh – GLD-1/TGE RNA complex disruptors, primary screen, biochemical, fluorescence polarization; purified GLD-1 + fluorescein TGE RNA; inhibition, % at 5.96 µM; 0.44% of 320,000 active; Female germline-specific tumor suppressor gld-1 (Caenorhabditis elegans), Q17339;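 active = percent inhibition above a per-plate cutoff, the plate mean of test compounds plus 3 SD, cut at about 30% in these data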
MEX-5 binding – MEX-5 zinc finger RNA-binding disruptors – biochemical, C. elegans, fluorescence polarization, MLPCN library, primary screen; AID 1832, 2009; MEX-5/FITC-TCR2 RNA binding; active compounds read low; activity score (negative = inhibition of binding), % at 10 µM; 0.38% of 300,000 active; Zinc finger protein mex-5 (Caenorhabditis elegans), Q9XUB2;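 active = inhibition past about -25% in most replicates, and total fluorescence under double the plate's negative control median, limit read from the data; inconclusive = replicates evenly split on the limit, or fluorescence at least double controls; inactive = too little inhibition in most replicates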
Target sequence (Q9XUB2 whole entry, looked up): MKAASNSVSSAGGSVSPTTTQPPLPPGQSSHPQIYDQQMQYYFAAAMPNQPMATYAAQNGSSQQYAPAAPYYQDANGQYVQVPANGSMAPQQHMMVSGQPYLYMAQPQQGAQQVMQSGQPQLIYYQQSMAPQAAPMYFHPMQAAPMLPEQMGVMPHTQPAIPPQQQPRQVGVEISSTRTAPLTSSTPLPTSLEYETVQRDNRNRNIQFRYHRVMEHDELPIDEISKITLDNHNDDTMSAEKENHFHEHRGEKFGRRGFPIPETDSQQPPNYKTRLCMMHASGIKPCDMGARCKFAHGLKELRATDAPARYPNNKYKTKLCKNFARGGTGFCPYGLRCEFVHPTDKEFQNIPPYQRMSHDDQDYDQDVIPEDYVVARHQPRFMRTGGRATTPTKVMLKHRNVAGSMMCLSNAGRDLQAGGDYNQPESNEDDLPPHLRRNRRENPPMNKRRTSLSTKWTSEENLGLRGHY
eLon inh – inhibitors of E. coli Lon protease, primary screen, biochemical, fluorescence polarization | purified E. coli Lon protease | inhibition, % at 7.94 µM | 0.42% of 360,000 active; in the data active = inhibition above about 13%, passing the limit was not always enough
MCL1 BIM primary – inhibitors of MCL1 binding to BIM-BH3, primary screen, biochemical, fluorescence polarization; GST-MCL1 / FITC-Bim-BH3 fluorescence polarization; 0.68% of 320,000 active; Induced myeloid leukemia cell differentiation protein Mcl-1 (Homo sapiens), Q07820; inhibition, % at 10.9 µM;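 active = inhibition above the mean inhibition of all tested compounds plus 3 SD, set per campaign, cut at about 40% in these data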;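 note: higher means more loss of mP so more displacement of Bim peptide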
EBV gp42 inh – Epstein-Barr virus gp42 inhibitors, primary screen, biochemical, uHTS, fluorescence polarization | AID 1085, 2008 | 0.42% of 220,000 active | inhibition, % (tested at 21.74 µM) | Fluorescence polarization binding assay, mP read-out; in the data active = inhibition above about 50%
Each line names hits and unclear results; the compound was inactive in the other large screens. Only some compounds are listed: those with a hit (about 1.5% of all), similar ones and a draw of the others.

CCOC(=O)N1CCN(C(=O)CSc2ccc3nnc(-c4ccccn4)n3n2)CC1	none
NC(=O)CN1C(=O)C(=O)N(Cc2ccc(Cl)cc2)C1=O	none (no result: EBV gp42 inh)
COc1cc(C(c2c(C(=O)O)[nH]c3ccccc23)c2c(C(=O)O)[nH]c3ccccc23)ccc1OCc1ccccc1	MEX-5 binding inconclusive, MCL1 BIM primary 68 (no result: EBV gp42 inh)
CCc1ccc(NC(=O)C2CCN(S(=O)(=O)c3cnc[nH]3)CC2)cc1	none (no result: EBV gp42 inh)
O=C1C(Cl)=C(Nc2ccc3cn[nH]c3c2)C(=O)c2ccccc21	BCLXL inh 33
COc1ccc(N2CCN(CCCNC(=O)Cn3c(=O)c4cccn4c4ccccc43)CC2)cc1	none (no result: EBV gp42 inh)
O=C(O)COn1c(-c2ccccc2)nc2ccc([N+](=O)[O-])cc21	EBV gp42 inh 73.2
Cc1ccc2occ(CN3CCN(Cc4ccccc4)CC3)c(=O)c2c1	none (no result: eLon inh)
CCOc1ccc(-c2c(C#N)c(N)nc3sc(C(=O)c4ccccc4)c(N)c23)cc1	MEX-5 binding inconclusive, EBV gp42 inh 70
COc1cccc(CCN2C(=O)C(=O)N([C@@H](CNCc3ccccc3)Cc3ccccc3F)C[C@@H]2C(C)(C)C)c1	GLD-1 RNA inh 181 (no result: MEX-5 binding, eLon inh, EBV gp42 inh)
O=C(CNC(=O)c1ccccn1)N=Nc1c(O)[nH]c2ccccc12	none (no result: EBV gp42 inh)
O=C1NC(=Nc2ccccc2Cl)S/C1=C\c1cc([N+](=O)[O-])ccc1O	MEX-5 binding -40 (no result: EBV gp42 inh)
O=Cc1ccc(N2CCCC2)c([N+](=O)[O-])c1	none
CCOc1ccc(C2C=C(c3ccc(C)cc3)Nc3ncnn32)cc1 (configuration not stated)	BCLXL inh 46.7, MCL1 BIM primary 41.4 (no result: eLon inh)
CCOc1ccc(NC(=O)/C(C#N)=C/c2ccc(N3CCCC3)c(C)c2)cc1	EBV gp42 inh 94.0 (no result: MEX-5 binding)
CC1(C)CC(=O)C(C=Nc2cc(C(=O)c3ccccc3)ccc2N)=C(O)C1	none
CCn1c(COc2ccccc2C)nnc1SCC(=O)N1CCC(C)CC1	EBV gp42 inh 76
Cc1cc(C)n2c(SC/C(O)=C(\C#N)c3nc4ccccc4[nH]3)nnc2n1	EBV gp42 inh 66.8
Fc1ccccc1/C=N/Nc1ncnc2nc[nH]c12	EBV gp42 inh 58.7
CCC(C)[C@H](NC(=O)OC(C)(C)C)C(=O)N/N=C/c1cccc2nccnc12 (some centres not stated)	none
Cn1c(C(=O)NCCCN2CCOCC2)cc2c(=O)n(C)c3ccccc3c21	MEX-5 binding -41.7
Cc1ccccc1NC(=O)CN1C(=O)NC2(CCc3ccccc32)C1=O (configuration not stated)	none (no result: MEX-5 binding, EBV gp42 inh)
CCCn1nc(C(=O)Nc2ccc(S(=O)(=O)Nc3nccs3)cc2)c2ccccc2c1=O	MEX-5 binding -41
Cc1ccccc1-n1c(=O)cc(NCC2CCCO2)[nH]c1=O (configuration not stated)	BCLXL inh 35.8
CN(C(=O)c1ccccc1C(=O)OCC(=O)c1ccccc1)c1ccccc1	none (no result: MEX-5 binding, EBV gp42 inh)
Cc1c(C(=O)Nc2ccccc2N2CCN(C)CC2)oc2ccc(F)cc12	none (no result: BCLXL inh, GLD-1 RNA inh, MEX-5 binding, MCL1 BIM primary, EBV gp42 inh)
COc1ccc(C(C)(NC(C)=O)c2nc(-c3ccc(F)c(Cl)c3)cs2)cc1 (configuration not stated)	none (no result: BCLXL inh, GLD-1 RNA inh, MEX-5 binding, MCL1 BIM primary, EBV gp42 inh)
CCOC(=O)C1(C)CCN1C(=O)c1oc2ccccc2c1C (configuration not stated)	none (no result: BCLXL inh, GLD-1 RNA inh, MEX-5 binding, MCL1 BIM primary, EBV gp42 inh)
COc1ccc(CCNC(=O)CNC(=O)c2ccccc2Br)cc1OC	none (no result: EBV gp42 inh)
CCn1c2ccccc2c2cc(NC(=O)c3coc(=O)c(Br)c3)ccc21	MEX-5 binding inconclusive, EBV gp42 inh 97
Cc1nc2sc(-c3ccccc3)cc2c(=O)n1N	MEX-5 binding -32
O=C(COC(=O)CNC(=O)C1CCCCC1)Nc1ccccc1Cl	none (no result: MEX-5 binding, EBV gp42 inh)
O=C(Nc1ccc(S(=O)(=O)Nc2ncccn2)cc1)c1ccccc1	none (no result: EBV gp42 inh)
CC(=O)Nc1cc(-c2cccc(C(=O)NCCO)c2)cn2c(-c3cccc(C(F)(F)F)c3)cnc12	none (no result: BCLXL inh, GLD-1 RNA inh, MEX-5 binding, MCL1 BIM primary, EBV gp42 inh)
O=C(O)CCCN1C(=O)/C(=C\c2ccco2)SC1=S	none (no result: BCLXL inh, GLD-1 RNA inh, MCL1 BIM primary)
N#CC1(NC(=O)COC(=O)/C=C/c2ccc3ccccc3n2)CCCCC1	BCLXL inh 32.2 (no result: EBV gp42 inh)
COc1c(C(=O)Nc2ccc(Br)cn2)ccc2ccccc12	BCLXL inh 57 (no result: EBV gp42 inh)
COc1ccccc1C(=O)C1CCCN(C(=O)c2cccnc2SC)C1 (configuration not stated)	MEX-5 binding -41
O=C(O)CCC(=O)NNc1nc(-c2ccccc2)c2cc(Cl)ccc2n1	MEX-5 binding -44.2 (no result: EBV gp42 inh)
COc1ccc(-n2c(O)c(/C=N/NS(=O)(=O)c3ccc(C)c([N+](=O)[O-])c3)c3ccccc3c2=O)cc1OC	BCLXL inh 40.9
NC(N)=N/N=C(\N=Nc1ccccc1)c1ccc(Cl)cc1	none (no result: BCLXL inh, GLD-1 RNA inh, MEX-5 binding, MCL1 BIM primary, EBV gp42 inh)
COc1cc(CN2C[C@@H](CO)O[C@@H](n3cnc4c(N(C)C(C)C)ncnc43)C2)cc(OC)c1OC	none (no result: BCLXL inh, GLD-1 RNA inh, MEX-5 binding, MCL1 BIM primary, EBV gp42 inh)
Cc1ccc(CNC(=O)CSc2ncc(C(=O)Nc3ccccc3)c(=O)n2C)cc1	none (no result: EBV gp42 inh)
Cc1nc2ccccc2n1/N=C/c1ccc([N+](=O)[O-])s1	BCLXL inh 32.3, MEX-5 binding -75.5
Oc1ccc(N=Nc2ccccc2-c2nn[nH]n2)c(O)c1	BCLXL inh 31.0, MEX-5 binding -35.3 (no result: EBV gp42 inh)
O=C(COc1ccc(Cl)cc1)NCCNC(=O)c1ccccn1	none (no result: EBV gp42 inh)
CCN(CC)c1ccc2c(c1)oc(=O)c1c(Cl)cc(=O)oc12	EBV gp42 inh 54
NC(=O)c1ccc(N=Nc2c(O)c3ccccc3[nH]c2=O)cc1	EBV gp42 inh 65 (no result: eLon inh)
CCN(CC)c1ccc(S(=O)(=O)N2CCOCC2)cc1NC(=O)COC(=O)c1cccnc1SC	none (no result: EBV gp42 inh)
CCCn1c(=C(C#N)C#N)s/c(=C2\C=Cc3ccccc3N2CC)c1=O	EBV gp42 inh 53.0 (no result: BCLXL inh, GLD-1 RNA inh, MEX-5 binding, MCL1 BIM primary)
Nc1ccc(S(N)(=O)=O)cc1N	BCLXL inh 33
CCOC(=O)c1cc(N2CCCCC2)nc2ccccc12	none (no result: BCLXL inh, GLD-1 RNA inh, MEX-5 binding, MCL1 BIM primary, EBV gp42 inh)
COc1ccc(C(=O)c2c(N)sc3c2CCN(C)C3)cc1	BCLXL inh 33 (no result: EBV gp42 inh)
COc1ccc(-n2ncc(C(C)NS(=O)(=O)c3cc(F)ccc3C)c2C)cc1 (configuration not stated)	none (no result: BCLXL inh, GLD-1 RNA inh, MCL1 BIM primary, EBV gp42 inh)
CCN1CCc2c(sc(NC(=O)c3ccc4ccccc4c3)c2C(N)=O)C1	MEX-5 binding -46 (no result: EBV gp42 inh)
O=C(/C=C/c1ccc(O)c(O)c1)OCCc1ccccc1	none (no result: EBV gp42 inh)
CCN(CC)CCCNc1cc(C(F)(F)F)c(C#N)c2nc3ccccc3n12	BCLXL inh 38, MCL1 BIM primary 42 (no result: EBV gp42 inh)
